{"source": "PubChem BioAssay AID504832", "about": "(National Center for Advancing Translational Sciences (NCATS), 2011)", "note": "Out of some 310,000 compounds screened, about 18,000 (5.8%) were called active. Another 22% or so got no clear call; they are omitted. The list comes from a sample in which actives are over-represented; it also holds similar structures and randomly drawn compounds. A number with no mark means an inactive call. The call rests on the fitted dose curve; in most records, active means well fitted inhibition curve with a large enough effect; inconclusive means small, poorly fitted or top-dose-only effect, or another doubt; inactive means no such curve, though single readings can be large or run the other way. On the % scale 0 is the no-effect control and ±100 the full control effect; potency means the concentration at half of the fitted maximal effect."}
{"test": "Primary qHTS for delayed death inhibitors of the malarial parasite plastid, 48 hour incubation", "details": "P. falciparum luciferase growth in erythrocytes; series mostly up to 28.7 µM; activity change, negative = inhibition: at the top concentration", "excerpt": "The goal of this screen is to discover new antimalarial compounds that act by inhibiting the development of the apicoplast in the malarial parasite Plasmodium falciparum. The biochemical processes that make this organelle essential for erythrocytic stage parasites are not well understood. However, antibiotics such as azithromycin and tetracycline, which target the apicoplast translational machinery, have a potent antimalarial effect.\nWe have developed a cell-based assay that measures parasite growth based on the expression of an integrated copy of a firefly luciferase reporter. To detect small molecules that cause this \"delayed death\" phenotype, erythrocytes infected with the luciferase-expressing parasites were incubated with compounds for either one or two generations, corresponding to 48 and 96 hours, respectively. Compounds that inhibit parasite growth in the second generation, but not the first, should be enriched in antimalarials that target the apicoplast. Growth inhibition is detected by a decrease in luciferase activity.\nAssay Provider: David Fidock and Eric Ekland, Columbia University\nKeywords: NIH Roadmap, MLPCN, MLI, MLSMR, qHTS, NCGC, qHTS, malaria, luciferase, viability\nFour microliters of culture medium (RPMI 1640 with 0.5% w/v Albumax (GIBCO), 24 mM sodium bicarbonate and 10 ug/mL gentamycin) were dispensed by a Multi-drop Combi into white solid 1536-well plates (Grenier) and 23 nL compound was added by a pin tool. Four microliters of infected erythrocytes (2% hematocrit, 0.1% parasitemia final concentration) in culture medium were dispensed and the plates incubated for 48 hours at 37 C in 5% CO2. Two microliters of luciferase detection reagent was added and luminescence was detected by a ViewLux (PerkinElmer) reader."}
{"smiles": "CC(Sc1nncn1C)C(=O)Nc1cc(C(F)(F)F)ccc1N1CCOCC1", "note": "(stereo not given)", "activity change, negative = inhibition": "-8.46%"}
{"smiles": "CN(c1ccccc1)S(=O)(=O)c1ccc(NC(=O)COc2ccccc2)cc1", "activity change, negative = inhibition": "28.6%"}
{"smiles": "C[C@@H](NC(=O)c1nc[nH]c1C(=O)N1CCN(C(=O)OC(C)(C)C)CC1)c1ccccc1", "activity change, negative = inhibition": "-19.3%"}
{"smiles": "Cc1c(C(=O)N2CCN(c3ccc(F)cc3)CC2)oc2c1C(=O)CCC2", "activity change, negative = inhibition": "15.9%"}
{"smiles": "CCOc1ccc(NC(=O)CCC(=O)n2nc(C)cc2C)cc1", "activity change, negative = inhibition": "11.4%"}
{"smiles": "COc1cccc(CNC(=O)COC(=O)CN2C(=O)NC3(CCCCC3C)C2=O)c1", "note": "(stereo not given)", "activity change, negative = inhibition": "4.63%"}
{"smiles": "C=CCn1c(SCC(=O)NC(=O)Cc2ccccc2)nc2ccccc2c1=O", "activity change, negative = inhibition": "0.645%"}
{"smiles": "O=c1cc(Cl)c2ccccc2n1-c1ccccc1", "activity change, negative = inhibition": "-0.654% [at 0.00184 µM]"}
{"smiles": "CCCc1cc(=O)oc2c(C)c(OCC(=O)N3CCC(C(=O)O)CC3)ccc12", "activity change, negative = inhibition": "1.02%"}
{"smiles": "CCOCc1c(C(=O)N2CCN(Cc3ccc(Br)s3)CC2)oc2ccccc12", "Potency": "13.1 µM (active)"}
{"smiles": "O=C(CC(c1ccccc1)c1cc(Cl)ccc1O)NCCN1CCOCC1", "note": "(stereo not given)", "activity change, negative = inhibition": "47.7%"}
{"smiles": "CC(=O)N1CCN(C(=O)c2cccc(S(=O)(=O)Nc3ccc(C)cc3)c2)CC1", "activity change, negative = inhibition": "-6.33%"}
{"smiles": "COc1cc(OC)c(NS(=O)(=O)c2cn(C)cn2)cc1Cl", "activity change, negative = inhibition": "20.2%"}
{"smiles": "O=C(CSCc1ccccc1)N1CCc2ccccc21", "activity change, negative = inhibition": "169%"}
{"smiles": "O=C(c1cccc(C(=O)N2CCN(c3ccc(F)cc3)CC2)c1)N1CCN(c2ccc(F)cc2)CC1", "Potency": "13.1 µM (active)"}
{"smiles": "CC1CC(C)CN(CCCNC(=O)Cn2ncc3c([nH]c4ccccc43)c2=O)C1", "note": "(stereo not given)", "activity change, negative = inhibition": "6.15%"}
{"smiles": "CC(=O)N1CCCc2cc(S(=O)(=O)N3CCCC(C(=O)NCc4ccc(Cl)cc4)C3)ccc21", "note": "(stereo not given)", "activity change, negative = inhibition": "-25.6%"}
{"smiles": "O=C(NCCN1CCN(Cc2ccccc2)CC1)c1cc2c(=O)[nH]c3ccccc3c2s1", "Potency": "10.4 µM (active)"}
{"smiles": "O=C(c1cc2cc(F)ccc2[nH]1)N1CCN(c2ccc(F)cc2)CC1", "activity change, negative = inhibition": "-3.15%"}
{"smiles": "O=C(Nn1cnnc1)c1cc(Cl)ccc1Cl", "activity change, negative = inhibition": "2.15%"}
{"smiles": "Cc1nnc(SCC(=O)N2CCc3ccccc3C2)s1", "activity change, negative = inhibition": "16.2%"}
{"smiles": "CCCCSCCCNC(=O)C1CCC(CNS(=O)(=O)c2ccc(NC(C)=O)cc2)CC1", "note": "(stereo not given)", "activity change, negative = inhibition": "0%"}
{"smiles": "COc1cc(/C=N/NC(=O)c2ccoc2C)ccc1OCCN1CCCCC1", "activity change, negative = inhibition": "-9.35%"}
{"smiles": "COc1ccc(C)cc1NC(=O)Nc1ccccc1SC", "activity change, negative = inhibition": "2.04%"}
{"smiles": "COc1cccc(NC(=O)C(=O)c2cn(CC(=O)N3CCOCC3)c3ccccc23)c1", "activity change, negative = inhibition": "63.7%"}
{"smiles": "COc1ccccc1N(C)S(=O)(=O)c1ccc(Cl)c(C(=O)Nc2ccncc2)c1", "Potency": "8.28 µM (active)"}
{"smiles": "COc1ccccc1CNC(=O)c1ccc(N(C)S(=O)(=O)c2ccc(C)cc2)cc1", "activity change, negative = inhibition": "-22.8%"}
{"smiles": "Cc1nnc(SCC(=O)NCCOc2ccc(Cl)cc2)n1-c1ccccc1", "activity change, negative = inhibition": "-17.2%"}
{"smiles": "COc1ccc(N(CC(=O)NCc2ccc(F)cc2)C(=O)CCC(=O)Nc2nccs2)cc1", "activity change, negative = inhibition": "9.32%"}
{"smiles": "COc1cc(C(=O)N(C)Cc2cccc(OC)c2OC)ccc1OCC(=O)Nc1cccc(C(F)(F)F)c1", "Potency": "11.7 µM (active)"}
{"smiles": "COc1ccc(CN2CCCC(N3CCc4ccccc4C3)C2)c(O)c1", "note": "(stereo not given)", "Potency": "1.65 µM (active)"}
{"smiles": "O=C(CCl)Nc1ccc(Sc2ccc(NC(=O)CCl)cc2)cc1", "Potency": "3.29 µM (active)"}
{"smiles": "O=C(Nc1nc2ccc([N+](=O)[O-])cc2s1)c1ccncc1", "activity change, negative = inhibition": "-30.6%"}
{"smiles": "CCC(=O)Nc1ccc2c(c1)nc(CCN1CCN(C)CC1)n2C", "activity change, negative = inhibition": "8.09%"}
{"smiles": "Cc1cccc2c1cnn2C(=O)CCC(=O)NC1CCCCC1", "activity change, negative = inhibition": "23.3%"}
{"smiles": "COc1ccc(C(=O)C2CCCN(Cc3cccn3-c3ccccn3)C2)c(C)c1", "note": "(stereo not given)", "Potency": "6.57 µM (active)"}
{"smiles": "COc1ccc(/C=N/NC(=O)C2CC2)c(OC)c1OC", "activity change, negative = inhibition": "22.7%"}
{"smiles": "CCc1noc(C)c1C(=O)Oc1ccc(N(C)S(=O)(=O)c2ccc(C)c(C)c2)cc1", "activity change, negative = inhibition": "5.45%"}
{"smiles": "Cc1ccccc1NC(=O)CSc1nc2ccc(Nc3nc(N4CCOCC4)nc(N4CCOCC4)n3)cc2s1", "activity change, negative = inhibition": "-8.19%"}
{"smiles": "CCN(C(=O)CSc1nnc(-c2ccncc2)o1)c1ccccc1", "activity change, negative = inhibition": "-1.9%"}
{"smiles": "Cc1cc(C)nc(NS(=O)(=O)c2ccc(N3C(=O)C4CCCCC4C3=O)cc2)n1", "note": "(stereo not given)", "activity change, negative = inhibition": "26.1%"}
{"smiles": "CC(=O)Nc1ccc(N2C(=O)CC(Sc3nccc(C)n3)C2=O)cc1", "note": "(stereo not given)", "activity change, negative = inhibition": "120%"}
{"smiles": "COc1cccc(C(=O)Nc2c3c(nn2-c2cccc(C)c2C)CS(=O)(=O)C3)c1OC", "Potency": "10.4 µM (active)"}
{"smiles": "Cn1c(SCC(=O)N2CCCCC2)nc2c(c1=O)SCC2", "activity change, negative = inhibition": "-1.34%"}
{"smiles": "COC(=O)c1ccc(NC(=O)CSc2nc(N)c(NC(=O)c3ccc(Br)o3)c(=O)[nH]2)cc1", "activity change, negative = inhibition": "3.29%"}
{"smiles": "Cc1cc(C)c(S(=O)(=O)N2CCC(C(=O)OCc3c(C)noc3C)CC2)c(C)c1", "Potency": "11.7 µM (active)"}
{"smiles": "O=C(Cn1cnc2ccccc2c1=O)Nc1cccc(S(=O)(=O)N2CCCCC2)c1", "activity change, negative = inhibition": "-10.9%"}
{"smiles": "CCn1cc(C(=O)NCCC(=O)NCCO)c(=O)c2cc3c(cc21)OCO3", "activity change, negative = inhibition": "16.2%"}
{"smiles": "CCOc1cccc(-c2nnc(SCC(=O)NC3CC3)n2C)c1", "activity change, negative = inhibition": "-5.31%"}
{"smiles": "COc1ccccc1NC(=O)COC(=O)COc1ccccc1F", "activity change, negative = inhibition": "-7.22%"}
